Rows were chosen to be rich in hits. Some 11% of all compounds tested hit in one or more screens of this group.
Pf growth 96h: Primary qHTS for delayed death inhibitors of the malarial parasite plastid, 96 hour incubation. AID 504834, 2011. P. falciparum luciferase reporter growth, 96 h. Potency, µM (top dose mostly 28.7 µM), without a hit: at the top dose activity change, negative = inhibition, hits mostly inhibitors. 320,000 compounds, 6.9% hits
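P. falciparum expressing integrated firefly luciferase, in erythrocytes at 2% hematocrit, 0.05% parasitemia, incubated with compounds 96 h at 37 C, 5% CO2. Growth inhibition read as loss of luminescence; two-generation exposure targets delayed-death apicoplast inhibitors.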
Pf growth 48h: Primary qHTS for delayed death inhibitors of the malarial parasite plastid, 48 hour incubation; AID 504832, 2011; 310,000 compounds, 5.9% hits; Potency, µM (titrated, usually from 28.7 µM), for the others: top-dose activity change, negative = inhibition, most hits filed as inhibitors; P. falciparum luciferase growth in erythrocytes, 48 h
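Growth was read as firefly luciferase luminescence after a 48 h, 37 C, 5% CO2 exposure of compounds to reporter-bearing P. falciparum cultures (0.1% parasitemia, 2% hematocrit final) in Albumax-supplemented RPMI 1640.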
AMA1-RON2 inh: qHTS for Inhibitors of AMA1-RON; Towards Development of Antimalarial Drug Lead: Primary Screen; AlphaScreen AMA1-biotinylated RON2 peptide binding; Potency, µM (doses to about 58.2 µM), for inactives: at the top dose activity change, negative = inhibition, most hits filed as inhibitors; 360,000 compounds, 0.2% hits; AID 720542, 2013;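 also: 0% = vehicle wells and -100% = peptide control; nearly all actives have a fitted effect of over 45% in size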
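AMA1 (3D7) with his tag at 25 nM final met compounds first, then biotinylated RON2 peptide at 25 nM; detection used donor plus acceptor beads, 10 µg/mL apiece, read by AlphaScreen after 30 min at room temperature.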
HCV inh: qHTS Assay for Inhibitors of Hepatitis C Virus (HCV); Huh7.5.1 HCVcc-Cre infection, luciferase reporter, 44 h; Potency, µM (series often up to 41.8 µM), for the others: top-dose activity change, negative = inhibition, actives largely listed as inhibitors; 340,000 compounds, 3.4% hits; AID 651820, 2012
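Cells (1,000/well) were plated 4 h before compound, then infected with HCVcc-Cre virus (~0.5 moi). After 44 h further culture, infection was read as luciferase luminescence following a 15 min substrate incubation at room temperature.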
AmpC detergent: qHTS Inhibitors of AmpC Beta-Lactamase (assay with detergent) | AmpC hydrolysis of nitrocefin, absorbance 480 nm, 0.01% Triton | Potency, µM (top dose mostly 114 µM), without a hit: top-dose activity change, negative = inhibition, usual class: inhibitors | 370,000 compounds, 0.041% hits | AID 485294, 2010;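 also: 0% = no-compound wells and -100% = no-enzyme wells; nearly all actives have a fitted effect of over 25% in size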
Target sequence (P00811 whole entry, looked up): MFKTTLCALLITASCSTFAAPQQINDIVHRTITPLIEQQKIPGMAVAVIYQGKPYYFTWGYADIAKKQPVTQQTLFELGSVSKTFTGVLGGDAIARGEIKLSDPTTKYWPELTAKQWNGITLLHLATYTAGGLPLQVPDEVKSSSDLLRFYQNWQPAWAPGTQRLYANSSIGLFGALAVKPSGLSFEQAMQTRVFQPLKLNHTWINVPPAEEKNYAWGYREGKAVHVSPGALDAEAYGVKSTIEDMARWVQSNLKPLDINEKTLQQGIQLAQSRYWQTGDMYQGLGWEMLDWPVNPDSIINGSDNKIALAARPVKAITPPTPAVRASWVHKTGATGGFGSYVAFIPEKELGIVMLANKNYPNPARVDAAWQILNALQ
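AmpC (5.3 nM in the dispensed reagent) in 20 mM phosphate pH 7.0 with 0.01% (detergent screen) or 0.0001% Triton X-100 was preincubated with compounds for 15 min at room temperature. Nitrocefin was then added from an 800 uM solution, and hydrolysis was followed at 480 nm.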
AmpC no deterg: qHTS Inhibitors of AmpC Beta-Lactamase (assay without detergent) | P00811 | AmpC nitrocefin hydrolysis, absorbance 480 nm, 0.0001% Triton | 330,000 compounds, 0.52% hits | Potency, µM (top dose mostly 57.1 µM), inactives show top-dose activity change, negative = inhibition, hits mostly inhibitors;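 also: plate controls were no compound for no effect and no enzyme for full effect; nearly all actives have a fitted effect of over 20% in size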
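AmpC (5.3 nM in the dispensed reagent) in 20 mM phosphate pH 7.0 with 0.01% (detergent screen) or 0.0001% Triton X-100 was preincubated with compounds for 15 min at room temperature. Nitrocefin was then added from an 800 uM solution, and hydrolysis was followed at 480 nm.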
* marks the source's active call; other numbers are inactive results; ? = inconclusive; / = no result shown; ! = a repeat was not active; [ ] = dose if it differs, or a comment. Calls follow the shape of the dose curve; as a rule, active = well fitted curve in the direction sought with a large enough effect; inconclusive = small, poorly fitted or top-dose-only effect, or another doubt; inactive = no such curve, though single readings can be large; an effect the other way counts as inactive or inconclusive. Unless noted, % is scaled to controls: 0 for no effect and ±100 for the full control effect; potency is read from the fitted curve at half-maximal effect.

SMILES	Pf growth 96h	Pf growth 48h	AMA1-RON2 inh	HCV inh	AmpC detergent	AmpC no deterg
NC(=S)N/N=C\c1ccccc1OCc1ccccc1	?	-11%	32%[11.6 µM]	?	-11%	-39%
CC1Cc2cc(S(=O)(=O)N3CCC(C(=O)Nc4ccccn4)CC3)ccc2N1C(=O)C1CCC1 (stereo unspecified)	?	?	-3%	7.9µM*	0%	38%
COc1cc(O)c(C(CC(=O)N2CCCC2)c2ccc3c(c2)OCO3)c(OC)c1 (stereo unspecified)	?	?	1%	7%	5%	-4%
CCOc1cc(/C=N/NC(N)=O)cc(Br)c1OCC(=O)Nc1ccccc1C	9%[5.75 µM]	-4%	0%	?	-1%	-12%
CN(C)CCCN1c2ccc(O)cc2Sc2ccc(Cl)cc21	/	/	20µM*	/	/	/
CC/C(=N\n1nnnc1Nc1ccccc1)c1ccccc1	-18%	10µM*	1%	8%	-15%	-18%
Cc1cc(C(=O)N/N=C/c2ccc(Cl)c([N+](=O)[O-])c2)c(C)n1-c1ccc(F)cc1	13µM*	13µM*	8%	?	-9%	16µM*
Cc1c(Cl)ccc2sc(NC(=O)c3ccc(S(=O)(=O)N4CCCC4)cc3)nc12	/	/	/	/	15%	/
N#C/C(=C\c1ccccc1)C(=O)OCC(=O)N1CCCC1	21%	9.3µM*	-4%	3%	?	-11%
CCCC1S/C(=N/N=C/c2ccc(OC)cc2)N(Cc2ccc(OC)cc2)C1=O (stereo unspecified)	10µM*	?	-1%	-11%	?	-15%
COc1ccc(C2CC(c3cccs3)=NN2C(=O)CSC2=NN3CCCC(=O)N=C3S2)cc1 (stereo unspecified)	2.6µM*	10µM*	-2%	-11%	?	122%
CC(C)c1ccc(CN2CCN(C(=O)CSc3nnnn3C3CC3)CC2)cc1	12µM*	7.4µM*	-1%	5.6µM*	7%	200%
CCOc1ccccc1N(C(=O)c1snc(C(N)=O)c1N)C(C(=O)NC1CCCC1)c1ccco1 (stereo unspecified)	-7%	?	11%	-16%	-9%	-16%
COc1ccc2c(c1)c(=O)c(C(=O)c1ccc(F)cc1)cn2CC(=O)Nc1ccc2c(c1)OCCO2	/	/	/	/	4%	/
Cc1ccc2oc(=O)c3cnn(CC(=O)NC4CCN(Cc5ccccc5)CC4)c3c2c1	2.3µM*	/	2%	-14%	-6%	-12%
CCOc1ccc(Br)cc1C1C(C(=O)Nc2ccccc2OC)=C(C)Nc2nnnn21 (stereo unspecified)	/	/	/	/	2%	/
C/C=C(\C)C(=O)Nc1cccc(C2=NOC3(C2)C[C@@H](C(N)=O)N(C(=O)c2cc([N+](=O)[O-])cc([N+](=O)[O-])c2C)C3)c1 (stereo partly specified)	?	?	-2%	?	2%	92%
c1ccc2c(c1)OCC(CNCC1COc3ccccc3O1)O2 (stereo unspecified)	0.21µM*	5%	2%	24%	?	0%
CCCOC(=O)c1cc(NC(=O)/C=C/c2ccccc2)ccc1O	10µM*	?	/	/	16%	-11%
C/C(=N\NC(=O)c1ccc(CN2CCOCC2)cc1)c1cccc([N+](=O)[O-])c1	?	-25%	51%	?	-22%	-21%
CCN(C[C@H]1N[C@@](C)(C(=O)OC)[C@H]2C(=O)N(C)C(=O)[C@@H]12)C(=O)Nc1ccc(F)cc1	/	/	-1%	-2%	/	-7%

Assay outcomes as filed in PubChem BioAssay.
